Assay outcomes from PubChem BioAssay.
Nrf2 block = Nrf2 qHTS screen for inhibitors. hit rate 2.1% among 360,000. AID 504444, 2011. A549 ARE-Fluc reporter, luciferase luminescence, 18-24 h. Potency, µM (top dose mostly 46 µM), usual class: inhibitors; note: nearly all actives have a fitted effect of over 60% in size
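In this cell-based qHTS, ARE-driven firefly luciferase in A549 cells reports Nrf2 activity; the luminescent signal after BugLite lysis is the measured value, with a prior CellTiter-Fluor read for cell health.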
HepG2 tox = qHTS for Inhibitors of TGF-b: Cytotox Counterscreen; HepG2 CAGA-GFP viability, ATP luminescence, 18 h; Potency, µM (doses to about 46.1 µM), usual class: cytotoxic; hit rate 0.76% among 410,000; AID 588856, 2011
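CellTiter-Glo luminescence gave cytotoxicity after 18 hours at 37 degrees C. The cells were HepG2 CAGA-GFP in 1% FBS DMEM, stimulated with 500 pg/mL TGF-beta after compound addition. %Activity was normalised to no-cell wells (complete cell-killing) and DMSO (no toxicity), and curves were fitted and classified.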
ATXN2 expr inh = Primary qHTS for Inhibitors of ATXN expression; Potency, µM (highest dose often 57 µM), most hits filed as inhibitors; hit rate 0.72% among 360,000; HEK-293 ATXN2-luciferase reporter, luminescence, 24 h; note: nearly all actives have a fitted effect of over 55% in size
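qHTS (up to 57 uM final) was run with 24 h compound exposure of reporter cells at 37 °C. Each well was multiplexed: SteadyGlo luminescence measured ATXN2-luciferase expression after a fluorogenic Gly-Phe-AFC viability readout (25 uM final).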
A549 viability = Nrf2 qHTS screen for inhibitors: counterscreen for cytotoxicity | A549 ARE-Fluc cells, CellTiter-Fluor viability, 18-24 h | Potency, µM (highest dose often 46 µM), actives largely listed as inhibitors | hit rate 0.16% among 390,000
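Cytotoxicity counterscreen: CellTiter-Fluor fluorescence was measured in A549 ARE_Fluc cells after 18-24 h of compound exposure in a concentration series. The subsequent BugLite luminescent read reports ARE-luciferase activity.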
TGFb SMAD3 inh = qHTS for Inhibitors of TGF-b. AID 588855, 2011. Potency, µM (doses to about 46.1 µM), most hits filed as inhibitors. hit rate 1.2% among 410,000. HepG2 CAGA-GFP TGF-b/SMAD3 reporter, GFP fluorescence, 18 h; TGF-beta stimulated, 500 pg/mL final; note: nearly all actives have a fitted effect of over 65% in size
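TGF-beta reporter screen: HEPG2 CAGA-GFP, 1% FBS, 500 pg/mL TGF-beta final, 18 h; per-cell GFP summed per well; curves fitted and categorized by class.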
S2 tox = Viability Counterscreen for Primary qHTS for Inhibitors of ATXN expression. S2 cells (HEK-293 line with an ATXN2-luciferase reporter) viability, CellTiter-Fluor protease fluorescence, 24 h. Potency, µM (series often up to 56.7 µM), hits mostly cytotoxic. hit rate 0.49% among 400,000. AID 651635, 2014; note: nearly all actives have a fitted effect of over 40% in size
Of the large screens only hits and unclear results are named; the others gave an inactive call. An excerpt weighted towards active compounds, which were near 3.8% of everything screened. Calls come from the whole dose curve; as a rule, active = well fitted curve in the direction sought with a large enough effect; inconclusive = small, poorly fitted or top-dose-only effect, or another doubt; inactive = no such curve, though single readings can be large; an effect the other way counts as inactive or inconclusive.

COc1ccc(NC(=O)c2nc(S(=O)(=O)Cc3cccc(C)c3)ncc2Cl)c(OC)c1	none (no result: ATXN2 expr inh)
NC1=NC[C@H](CC2CCCCC2)N1CCc1cc(C(F)(F)F)cc(C(F)(F)F)c1	HepG2 tox 20µM, ATXN2 expr inh inconclusive, TGFb SMAD3 inh inconclusive, S2 tox inconclusive
Cc1ccc(S(=O)(=O)N2CCCc3cc(NS(=O)(=O)c4cc(F)ccc4F)ccc32)cc1	ATXN2 expr inh inconclusive, A549 viability inconclusive, TGFb SMAD3 inh inconclusive, S2 tox inconclusive (no result: Nrf2 block)
COCCCNC(=O)CC1C[C@H](C(=O)N2CCCCC2)[C@@]2(C)c3[nH]c4ccc(OC)cc4c3CCN2C1=O (stereo partly drawn)	none
c1ccc2c(c1)CCCN2	TGFb SMAD3 inh inconclusive (no result: Nrf2 block, ATXN2 expr inh, A549 viability, S2 tox)
COc1ccc(-n2c(=S)[nH]c3cc(C(=O)Nc4ccc(F)cc4)ccc3c2=O)c(OC)c1	Nrf2 block 20.6µM
COCCn1cnc2c1-c1ccc(OC)c(c1)OC/C=C\COc1cccc-2c1	none (no result: ATXN2 expr inh, S2 tox)
CN(Cc1ccco1)C(=O)c1cccc(S(=O)(=O)N2CCN(Cc3ccccc3)CC2)c1	none (no result: Nrf2 block, ATXN2 expr inh, A549 viability)
Clc1cccc(N2CCN(c3ncnc4c3nc3n4CCCCC3)CC2)c1	Nrf2 block 13µM, ATXN2 expr inh 18µM, A549 viability inconclusive, TGFb SMAD3 inh inconclusive (no result: S2 tox)
COc1ccc(S(=O)(=O)N2CCCOC2CNC(=O)C(=O)NCc2ccccn2)cc1 (stereo not drawn)	none
Cc1ccc(N2CC(C(=O)N3CCOCC3)CC2=O)cc1Cl (stereo not drawn)	none
CC(C)(C)c1ccc(-c2n[nH]c(=S)n2Cc2ccccc2)cc1	Nrf2 block inconclusive, HepG2 tox 12.6µM, TGFb SMAD3 inh inconclusive, S2 tox inconclusive
CN1CCN(CCCNC(=O)c2ccc3c(Cl)c4c(nc3c2)CCCC4)CC1	TGFb SMAD3 inh 11µM (no result: ATXN2 expr inh)
CC1(C)CC(=O)C=C(c2cccc(O)c2)C1=O	none
Cc1ccc(-n2nc3c(=O)n(CC(=O)NC(C)CCc4ccccc4)nc(C)c3c2C)cc1 (stereo not drawn)	Nrf2 block 5.2µM, TGFb SMAD3 inh inconclusive (no result: ATXN2 expr inh)
COc1ccc(CC(N)c2csc(NC(=O)c3cccs3)n2)cc1 (stereo not drawn)	TGFb SMAD3 inh 14.1µM (no result: Nrf2 block, A549 viability)
Cc1cccc(-c2noc(-c3c(C)noc3C)n2)c1	Nrf2 block inconclusive
O=C(CCl)N=c1sccn1Cc1ccccc1Cl	HepG2 tox 10µM, ATXN2 expr inh inconclusive, TGFb SMAD3 inh 11.2µM (no result: S2 tox)
CCOc1ccc2nc(N3CCC(C(=O)N4CCN(c5ccccn5)CC4)CC3)sc2c1	Nrf2 block 16µM, ATXN2 expr inh inconclusive, S2 tox inconclusive
C[C@H]1CN([C@@H](C)CO)C(=O)Cc2cc(NS(=O)(=O)c3ccc(Cl)cc3)ccc2O[C@@H]1CN(C)C(=O)Nc1cccc2ccccc12	none
Cc1ccc(CNC(=O)CSc2nc3n[nH]c(C)c3c(=N)n2-c2cccc(C)c2)cc1	Nrf2 block 14.6µM, A549 viability inconclusive, TGFb SMAD3 inh inconclusive
COc1ccc(C(=O)/C=C/C(=O)N(CC(=O)NC2CCCCC2)Cc2cccs2)c(O)c1	Nrf2 block inconclusive, ATXN2 expr inh inconclusive, A549 viability inconclusive, TGFb SMAD3 inh inconclusive, S2 tox 26.7µM
O=C1c2ccccc2S(=O)(=O)N1Cc1nc2ccccc2s1	Nrf2 block 13µM, ATXN2 expr inh 4µM
O=C(CSc1nnc(Cn2nnc3ccccc32)o1)N(Cc1ccc(F)cc1)c1ccccc1	Nrf2 block 5.8µM, A549 viability inconclusive, TGFb SMAD3 inh 11µM
Cc1sc(NC(=O)c2ccco2)c(C(Nc2ccccn2)c2ccccc2)c1C (stereo not drawn)	Nrf2 block 21µM
O=C(O)Cn1cnc2c(OCc3ccccc3)ncnc21	none
COc1ccc(Cn2c(C)c(C)c(C#N)c2NC(=O)Nc2cccc(C)c2)cc1	Nrf2 block inconclusive, A549 viability inconclusive, S2 tox inconclusive
O=C(O)c1ccc(Nc2nc3ccccc3nc2NS(=O)(=O)c2cccs2)cc1	none
COc1ccc(NC(=O)c2ccc3c(=O)n(-c4ccc(OC)cc4OC)c(=S)[nH]c3c2)cc1	none
Cc1ccc(S(=O)(=O)c2c(Nc3ccc(C)c(C)c3)sc(C(=O)c3ccc4c(c3)OCO4)c2N)cc1	none (no result: Nrf2 block, ATXN2 expr inh, S2 tox)
Cn1c2ccccc2c(=O)c2c(=O)n(Cc3ccco3)c(-c3ccc(F)cc3)nc21	HepG2 tox 20µM
Cc1cc(O)c(-c2cc(O)c(C)cc2O)cc1O	HepG2 tox 22µM, TGFb SMAD3 inh inconclusive, S2 tox inconclusive (no result: ATXN2 expr inh)
CC(OC(=O)c1cccc(NS(C)(=O)=O)c1)C(=O)Nc1ccc2c(c1)OCO2 (stereo not drawn)	Nrf2 block 23.1µM
COc1cc(C2CC(=O)N(Cc3ccc(F)cc3)c3ccccc3S2)cc(OC)c1OC (stereo not drawn)	Nrf2 block 16µM, ATXN2 expr inh inconclusive, TGFb SMAD3 inh inconclusive (no result: S2 tox)
COc1cc(NC(=O)COC(=O)Cc2ccsc2)cc(OC)c1	none
COC(=O)c1ccc(Nc2nc(-c3ccc(C)cc3)nc3ccccc23)cc1	none
CC(=O)OCCCNc1cc(SCc2ccco2)c2nonc2c1[N+](=O)[O-]	A549 viability 16.4µM, TGFb SMAD3 inh inconclusive
O=C(NCCC1=CCCCC1)c1ccc(Cl)c(S(=O)(=O)Nc2ccccc2)c1	Nrf2 block inconclusive, TGFb SMAD3 inh 13µM
CO/N=C/NC(=O)NOCc1ccc(Cl)cc1Cl	none
CCC(C)(C)C1CCc2[nH]nc(C(=O)N/N=C(\C)c3ccco3)c2C1 (stereo not drawn)	Nrf2 block inconclusive, TGFb SMAD3 inh 14µM, S2 tox inconclusive
COCCN1C(=O)c2[nH]nc(-c3ccccc3O)c2C1c1ccc(Cl)c(Cl)c1 (stereo not drawn)	TGFb SMAD3 inh inconclusive (no result: ATXN2 expr inh, S2 tox)
Nc1nc(-c2cccnc2)nc2sc3c(c12)CCCC3	Nrf2 block inconclusive
